Assay results published in PubChem BioAssay (NCATS).
Records with an inconclusive call do not appear. Active and inactive are the calls of the source. The call rests on the fitted dose curve; in most records, active means well fitted inhibition curve with a large enough effect; inconclusive means small, poorly fitted or top-dose-only effect; inactive means flat fitted curve, though single readings scatter.

Columns and labels:
Assay in all cases: qHTS profiling for inhibitors of Plasmodium falciparum proliferation (AID 504749); further: nearly all actives have a fitted effect of over 60% in size;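 on activity, negative = inhibition: 0% = DMSO vehicle and full inhibition = artemisinin control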
Details in all cases: P. falciparum in erythrocytes, SYBR Green DNA, 72 h; series mostly up to 28.7 µM
FAB9 = test system: FAB9
How it was run: (§1)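 Readout was DNA-dye fluorescence from lysed cultures, ex 485/em 535 nm. Parasitized red cells had grown 72 h with compound; data scaled between 0.29 uM artemisinin and DMSO wells and corrected using vehicle-only plates.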

GB4 = test system: GB4
How it was run: as §1

HB3 = test system: HB3
How it was run: as §1

ICS = test system: ICS
How it was run: as §1

JCK = test system: JCK
How it was run: as §1

N140 = test system: N140
How it was run: as §1

P93_24 = test system: P93_24
How it was run: as §1

P94_40 = test system: P94_40
How it was run: as §1

PAD = test system: PAD
How it was run: as §1

PC15 = test system: PC15
How it was run: as §1
Potency means the concentration at half of the fitted maximal effect.

CCCCC/C=C\C/C=C\C/C=C\C/C=C\CCCC(=O)NCC(=O)O
inactive: activity, negative = inhibition (FAB9) 0.295% [at 2.67 µM] | activity, negative = inhibition (GB4) 5.94% [at 2.67 µM] | activity, negative = inhibition (HB3) -4.91% [at 2.67 µM] | activity, negative = inhibition (ICS) -4.84% [at 2.67 µM] | activity, negative = inhibition (JCK) 0.614% [at 2.67 µM] | activity, negative = inhibition (N140) -7.13% [at 2.67 µM] | activity, negative = inhibition (P93_24) -5.2% [at 2.67 µM] | activity, negative = inhibition (P94_40) -8.27% [at 2.67 µM] | activity, negative = inhibition (PAD) 4.88% [at 2.67 µM] | activity, negative = inhibition (PC15) 6.96% [at 2.67 µM]

O=C(Nc1ccc(Br)cc1)c1cc(Br)cc(Br)c1O
inactive: Potency (FAB9) | Potency (GB4) | Potency (HB3) | Potency (ICS) | Potency (JCK) | Potency (N140) | Potency (P93_24) | Potency (P94_40) | Potency (PAD) | Potency (PC15)

NC(=O)c1cc([N+](=O)[O-])cc([N+](=O)[O-])c1
inactive: Potency (FAB9) | Potency (HB3) | Potency (P94_40) | Potency (PAD)

CC(C)NC(C)C
inactive: Potency (FAB9) | Potency (GB4) | Potency (HB3) | Potency (ICS) | Potency (JCK) | Potency (N140) | Potency (P93_24) | Potency (PAD) | Potency (PC15)

CCCCCCCCCC(=O)O[C@H]1CC[C@H]2[C@@H]3CCC4=CC(=O)CC[C@@H]4[C@H]3CC[C@]12C
inactive: Potency (FAB9) | Potency (GB4) | Potency (HB3) | Potency (JCK) | Potency (N140) | Potency (P93_24) | Potency (P94_40) | Potency (PAD) | Potency (PC15)

CN1CCC(O)(c2ccc(F)cc2)C(C(=O)c2ccc(F)cc2)C1 (configuration not stated)
inactive: Potency (FAB9) | Potency (GB4) | Potency (HB3) | Potency (ICS) | Potency (JCK) | Potency (N140) | Potency (P94_40) | Potency (PAD) | Potency (PC15)

C[C@]12CCC(=O)C=C1CC[C@@H]1[C@@H]2CC[C@]2(C)C(=O)CC[C@@H]12
inactive: Potency (FAB9) | Potency (GB4) | Potency (HB3) | Potency (ICS) | Potency (JCK) | Potency (N140) | Potency (P93_24) | Potency (P94_40) | Potency (PC15)

O=C(N/N=C/c1ccc([N+](=O)[O-])o1)c1cc([N+](=O)[O-])cc([N+](=O)[O-])c1O
inactive: Potency (PC15)
active: Potency (HB3) 1.58 µM | Potency (N140) 0.708 µM | Potency (P93_24) 0.1 µM | Potency (P94_40) 0.0794 µM | Potency (PAD) 0.0071 µM

CN1C(=O)CCS(=O)(=O)C1c1ccc(Cl)cc1 (configuration not stated)
inactive: Potency (FAB9) | Potency (GB4) | Potency (HB3) | Potency (ICS) | Potency (JCK) | Potency (N140) | Potency (P93_24) | Potency (P94_40) | Potency (PAD) | Potency (PC15)

COc1ccc2c(c1OC)C(=O)O[C@H]2[C@@H]1c2cc3c(cc2CCN1C)OCO3
inactive: Potency (GB4)

Nc1ccc([As](=O)(O)O)cc1
inactive: Potency (FAB9) | Potency (HB3) | Potency (JCK) | Potency (N140) | Potency (P93_24) | Potency (PAD) | Potency (PC15)

COC1CC(=C(c2cccs2)c2cccs2)C[N+](C)(C)C1 (configuration not stated)
active: Potency (GB4) 7.57 µM | Potency (HB3) 8.91 µM | Potency (ICS) 3.98 µM | Potency (N140) 7.94 µM | Potency (P93_24) 5.01 µM | Potency (P94_40) 2.24 µM

CN1C(=O)NC(=O)C(C)(C2=CCCCC2)C1=O (configuration not stated)
inactive: Potency (FAB9) | Potency (GB4) | Potency (HB3) | Potency (ICS) | Potency (JCK) | Potency (N140) | Potency (P93_24) | Potency (P94_40) | Potency (PAD) | Potency (PC15)

O=c1[nH]oc2c1CCNC2
inactive: Potency (FAB9) | Potency (GB4) | Potency (HB3) | Potency (ICS) | Potency (N140) | Potency (P93_24) | Potency (P94_40) | Potency (PAD) | Potency (PC15)

COC(=O)C(c1ccccc1)C1CCCCN1 (configuration not stated)
inactive: Potency (FAB9) | Potency (HB3) | Potency (ICS) | Potency (JCK) | Potency (N140) | Potency (P93_24) | Potency (P94_40) | Potency (PAD) | Potency (PC15)

O=C1c2ccccc2C(=O)c2ccccc21
inactive: Potency (JCK) | Potency (P94_40)
active: Potency (HB3) 11.2 µM | Potency (ICS) 3.55 µM
